From PubChem BioAssay
MCF10A rereplic: induces DNA re-replication in MCF 10a normal breast cells; MCF 10A DNA re-replication, Hoechst nuclear intensity, 48 h; 2.9% of 350,000 active; Potency, µM (top dose mostly 46.1 µM), without a hit: at the top dose activity, positive = re-replication, hits mostly activators; AID 624296; further: % of control where 0% means no effect; nearly all actives have a fitted effect of over 50% in size
HT1080NT lethal: kills 2HG-producing HT-1080-NT fibrosarcoma cells; Potency, µM (highest dose often 46.1 µM), without a hit: at the top dose activity, negative = less viability, most hits filed as cytotoxic; 1.6% of 360,000 active; AID 686970; HT-1080-NT fibrosarcoma viability, CellTiter-Glo ATP luminescence, 48 h;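 further: NT is the 2HG producing partner of a matched IDH1 knockdown line; 0% = DMSO-treated cells and -100% = media-only wells without cells; nearly all actives have a fitted effect of over 55% in size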
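A 48-hour cytotoxicity screen used HT-1080-NT cells plated 2 hours before compound delivery. ATP-based CellTiter-Glo luminescence measured viability, normalized to DMSO and no-cell controls.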
HT1080 IDH1KD tx: toxicity to HT-1080 IDH1 knockdown cells (counter line) | HT-1080 IDH1 knockdown viability, ATP luminescence, 48 h | Potency, µM (series often up to 46.1 µM), inactives show at the top dose activity, negative = toxicity, hits mostly cytotoxic | 2% of 360,000 active | AID 686971;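 further: 0% = DMSO wells and -100% = cell-free medium wells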
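After a 2 h attachment period, IDH1KD HT-1080 cells took pin-transferred compound for 48 h at 37 °C; ATP-based luminescence after 10 min room-temperature reagent incubation reported viability.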
KB-V1 MDR tox: KB-V1 MDR subline cytotoxicity. Potency, µM (highest dose often 46.1 µM), usual class: cytotoxic. 3.4% of 400,000 active. KB-V1 MDR cells viability, CellTiter-Glo, 72 h; further: on the % scale 0 is the no-effect control and ±100 the full control effect; nearly all actives have a fitted effect of over 60% in size
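qHTS viability screen in drug-selected KB-V1 MDR cells: 72 h compound treatment at 37 degrees C, ATP luminescence end point.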
SW480 rereplic: DNA re-replication induction in SW480 cells; SW480 DNA re-replication, Hoechst DNA content imaging, 48 h; 1.8% of 340,000 active; Potency, µM (top dose mostly 46.1 µM), for the others: at the top dose re-replication activation, usual class: activators; further: % of control where 0% means no effect; nearly all actives have a fitted effect of over 55% in size
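Quantitative HTS format with DMSO vehicle controls; 48 hr drug incubation at 37 C, then 40 min Hoechst staining and scanning imager measurement at 405 nm excitation.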
KB-3-1 tox: KB-3-1 parental cell cytotoxicity; Potency, µM (top dose mostly 46.1 µM), hits mostly cytotoxic; 1.4% of 400,000 active; KB-3-1 viability, CellTiter-Glo ATP luminescence, 72 h; AID 1347075; further: on the % scale 0 is the no-effect control and ±100 the full control effect; nearly all actives have a fitted effect of over 60% in size
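Viability of parental KB-3-1 cells, measured by CellTiter-Glo luminescence, followed a 72 h incubation at 37 °C with pinned compounds in phenol-red-free DMEM containing 10% FBS.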
* = called active by the depositor; i = inactive; ? = inconclusive; · = not tested or not shown; ! = not confirmed by another sample; [ ] = another dose, or the depositor's remark. The list is not random: actives were taken first. Their share in the collection is about 8%. The call rests on the fitted dose curve; in most records, active means well fitted curve in the direction sought with a large enough effect; inconclusive means small, poorly fitted or top-dose-only effect, or another doubt; inactive means no such curve, though single readings can be large; an effect the other way counts as inactive or inconclusive. Potency means the concentration at half of the fitted maximal effect.

SMILES | MCF10A rereplic | HT1080NT lethal | HT1080 IDH1KD tx | KB-V1 MDR tox | SW480 rereplic | KB-3-1 tox
CCOc1ccccc1CNC(=O)C1CCN(S(=O)(=O)c2ccc3c(ccn3C)c2)CC1 | · | · | · | i | · | i
NC(=O)c1ccsc1NC(=O)COc1ccccc1 | 2% | -24% | ? | 13µM* | -7% | i
Cc1ccc2nc(Cl)c3cc(C(=O)N(CCN(C)C)Cc4ccco4)sc3c2c1 | 16µM* | ? | 23µM* | ? | ? | ?
CCOc1ccc(NC(=S)Nc2ccc(C)c([N+](=O)[O-])c2)cc1 | 1% | ? | 11% | 16µM* | -2% | i
Cc1ccc(N2C(=O)c3cccc4c(N5CCN(C)CC5)ccc(c34)C2=O)c2cccnc12 | -9% | ? | 11µM* | i | -5% | i
COc1cc(NC(=O)c2ccccc2-c2ccccc2)cc(OC)c1 | -2% | 5% | 2% | 12µM* | -242% | i
Cc1ccccc1-c1ccc(/C=C2/SC(N3CCOCC3)=NC2=O)o1 | 16µM* | -24% | ? | ? | ? | i
Cc1ccc2cc(C#N)c(N3CCCN(C(=O)C4CCCO4)CC3)nc2c1C (stereo not given) | 21µM* | 3% | -4% | ? | 19% | i
Cc1cccc(NC(=O)CSc2ncnc3nc[nH]c23)c1C | 23µM* | 0% | 1% | i | ? | i
O=C(NCCc1ccc(Cl)cc1)c1cc(-c2ccccc2)n[nH]1 | · | · | · | i | · | i
Cc1ccc(CNC(=O)c2ccc(NC(=O)N3CCSc4ncccc43)cc2)cc1 | · | · | · | i | · | i
Cc1noc(C)c1C(=O)N1CCCC(C(=O)c2cccc(C(F)(F)F)c2)C1 (stereo not given) | -2% | 14% | 10% | i | 5.8µM* | i
CC1N=C2c3ccccc3N=C(SCC(=O)NCc3ccc(Cl)cc3)N2C1=O (stereo not given) | · | · | · | i | · | i
COc1cccc2cc(-c3nnc(SCC(=O)Nc4ccc(NC(C)=O)cc4)n3C)oc12 | -21% | -24% | -19% | i | -5% | ?
Cc1ccc(S(=O)(=O)N2CCN(C(=O)c3ccccc3OCc3c(C)noc3C)CC2)cc1C | -1% | -20% | -13% | i | 26% | i
CCn1ncc(C2=NOC(C(=O)Nc3cnn(C45CC6CC(CC(C6)C4)C5)c3)C2)c1C (stereo not given) | -8% | ? | ? | 3.3µM* | 18% | ?
CN(Cc1cccs1)C(=O)/C=C/c1ccccc1[N+](=O)[O-] | -4% | -9% | 2% | ? | -1% | i
O=C(/C=C/c1ccncc1)c1ccc(NC(=O)c2ccccc2F)cc1 | 3.7µM* | 7.3µM* | 9.2µM* | ? | 4.1µM* | ?
COc1ccc(N2C(=O)CSC23C(=O)N(Cc2ccccc2F)c2ccccc23)cc1Cl (stereo not given) | · | · | · | 18µM* | · | ?
O=C1OCCN1C(=O)[C@H]1[C@H](c2ccc(Cl)cc2)C(c2ccc(F)cc2)=NN1c1ccc(Br)cc1 | ? | -27% | ? | i | 21µM* | i
COc1ccccc1N1CCN(C(c2ccccc2)c2nnnn2Cc2ccccc2)CC1 (stereo not given) | · | · | · | i | · | ?
O=C(NC1CCCCC1)c1cccc2c1C(=O)c1ccc(-c3ccc(OC(F)(F)F)cc3)cc1S2(=O)=O | 0.92µM* | 4% | 2% | i | 0% | i
O=C(Nc1cccc(C(F)(F)F)c1)c1ccc2sc([C@@H]3O[C@H](CO)[C@H](O)[C@H](O)[C@H]3O)nc2c1 | · | 2% | 6% | i | · | i
COc1ccc([C@@H]2CC(=O)[C@@H]3CN(S(=O)(=O)c4ccc(C)cc4)[C@H](c4cccc(Cl)c4)C[C@@H]3N2S(=O)(=O)c2ccccc2)cc1 | · | 22% | 25% | i | · | i
CN(Cc1nc2ccccc2[nH]1)C(=O)C1CCC(=O)N(CCc2cccc(F)c2)C1 (stereo not given) | -2% | 0% | -1% | i | -3% | i
SMILES | MCF10A rereplic | HT1080NT lethal | HT1080 IDH1KD tx | KB-V1 MDR tox | SW480 rereplic | KB-3-1 tox
CC1CCC(C(=O)c2c(O)c3ccccc3oc2=O)CC1 (stereo not given) | 9% | -23% | -14% | 3.7µM* | 7% | ?
CCOC(=O)c1ccc(-n2c(O)c(/C=N/NC(=O)C3COc4ccccc4O3)c3ccccc3c2=O)cc1 (stereo not given) | 29% | -13% | -13% | 16µM* | ? | i
Nc1nc2n[nH]nc2c(=O)[nH]1 | ? | ? | 0.12µM* | ? | ? | 1.5µM*!
COc1cc(/C=C/C(=O)OCc2cn3cc(Cl)ccc3n2)ccc1O | 10µM* | ? | ? | ? | ? | ?
Cc1c(C(N)=O)nnn1-c1ccc(Br)cc1 | · | · | · | i | · | i
Cc1cc(Cl)ccc1NC(=O)CN1C(=O)C(=O)c2ccccc21 | · | · | · | i | · | i
CCOc1ccc(S(=O)(=O)Nc2ccc(C(=O)N3CCCC3)cc2)cc1C(N)=O | 19% | 9% | 11% | i | -13% | i
COc1ccc2c(c1)CCc1c(C(=O)N3CCCCCC3)noc1-2 | ? | -2% | -1% | 15µM* | -3% | i
O=C1C=C(N2CCN(c3ccccn3)CC2)C(=O)c2c(O)ccc(O)c21 | 28% | -6% | -27% | 15µM* | ? | ?
COc1ccccc1N1CCN(CCCCN2C(=O)C3CCCN3C2=O)CC1 (stereo not given) | 4% | 0% | 24% | i | -4% | i
Cc1ccc(-c2c[n+](CC(=O)Nc3nc(-c4ccccc4)cs3)c3n2CCC3)cc1 | 29% | ? | 23µM* | i | -1% | i
COc1cc(C=C(C#N)c2ccc([N+](=O)[O-])cc2)ccc1O | · | 6% | 9% | i | · | i
Cn1cc(C(=O)c2ccc(Cl)cc2Cl)cc1C(=O)N/N=C(\N)COc1ccccc1 | ? | -19% | -28% | ? | ? | i
CCOc1ccccc1NC(=O)c1ccccc1N(C)S(C)(=O)=O | -6% | 10% | 11% | i | -9% | i
CCCCn1nnc(NC(=S)NC(=O)c2cccs2)n1 | -5% | -2% | 0% | i | 18µM* | i
O=C(N/N=C/c1ccc([N+](=O)[O-])o1)c1cc2c(ccc3ccccc32)o1 | 2.6µM* | 0% | 8% | i | ? | i
CCn1c(SCC(=O)C(C)(C)C)nnc1-c1ccccn1 | 23µM* | 8% | 6% | ? | 1% | i
CC(CNC(=O)c1cc2ccccn2n1)c1ccccc1 (stereo not given) | · | · | · | i | · | i
Cc1nnc(N2C(=O)c3cccc4c([N+](=O)[O-])ccc(c34)C2=O)s1 | 23µM* | ? | ? | i | ? | i
CCCC[C@@H]1C=C(C(=O)O)[C@H](c2ccc(Cl)c(Cl)c2)N1S(=O)(=O)c1ccc(C)cc1 | ? | -4% | -19% | i | ? | i
Cc1nc2cc3c(cc2c(C)c1C(=O)OC(C)C)OCO3 | 5% | -3% | -4% | ? | 2% | i
